# HepG2 tox: kills HepG2 cells in TGF-b inhibitor counter-screen; 410,000 tested, 0.76% active; HepG2 CAGA-GFP viability, ATP luminescence, 18 h; Potency, µM (series often up to 46.1 µM), for inactives: at the top dose activity change, negative = cytotoxicity, actives largely listed as cytotoxic; note: potency is the fitted concentration of half-maximal effect
#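 HepG2 CAGA-GFP cells (1000/well, DMEM with 1% FBS) received compound, then TGF-beta at 500 pg/mL final, and were incubated 18 hours at 37 degrees C. Viability was read by CellTiter-Glo luminescence. Media-only wells were set as complete cell-killing and DMSO as no toxicity.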
# TDP1 cell noCPT: qHTS for Inhibitors of human tyrosyl-DNA phosphodiesterase 1 (TDP1): qHTS in cells in absence of CPT; AID 686978, 2013; Potency, µM (top dose mostly 46.2 µM), inactives show at the top dose activity change, negative = growth inhibition, actives largely listed as inhibitors; 420,000 tested, 15% active; DT40 Tdp1-/- hTDP1 cells, no CPT, ATP luminescence, 48 h; note: potency is the fitted concentration of half-maximal effect; % is set by controls: 0 for no effect and ±100 for the full control effect; nearly all actives have a fitted effect of over 55% in size
#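 Cells were dispensed at 400 per well, compounds added by pin tool, plates incubated ≥48 hr at 37 °C, then CellTiter-Glo added for 30 min at room temperature before luminescence reading. Line: DT40 Tdp1-/- complemented with hTDP1; camptothecin omitted.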
# TDP1 block: blocks human tyrosyl-DNA phosphodiesterase 1. Q9NUW8. Potency, µM (series often up to 130 µM), for inactives: at the top dose activity change, negative = inhibition, actives largely listed as inhibitors. 350,000 tested, 0.28% active. recombinant TDP1, AlphaScreen DNA substrate cleavage; note: potency is the fitted concentration of half-maximal effect; % is set by controls: 0 for no effect and ±100 for the full control effect; nearly all actives have a fitted effect of over 40% in size
# Target sequence (Q9NUW8 whole entry, looked up): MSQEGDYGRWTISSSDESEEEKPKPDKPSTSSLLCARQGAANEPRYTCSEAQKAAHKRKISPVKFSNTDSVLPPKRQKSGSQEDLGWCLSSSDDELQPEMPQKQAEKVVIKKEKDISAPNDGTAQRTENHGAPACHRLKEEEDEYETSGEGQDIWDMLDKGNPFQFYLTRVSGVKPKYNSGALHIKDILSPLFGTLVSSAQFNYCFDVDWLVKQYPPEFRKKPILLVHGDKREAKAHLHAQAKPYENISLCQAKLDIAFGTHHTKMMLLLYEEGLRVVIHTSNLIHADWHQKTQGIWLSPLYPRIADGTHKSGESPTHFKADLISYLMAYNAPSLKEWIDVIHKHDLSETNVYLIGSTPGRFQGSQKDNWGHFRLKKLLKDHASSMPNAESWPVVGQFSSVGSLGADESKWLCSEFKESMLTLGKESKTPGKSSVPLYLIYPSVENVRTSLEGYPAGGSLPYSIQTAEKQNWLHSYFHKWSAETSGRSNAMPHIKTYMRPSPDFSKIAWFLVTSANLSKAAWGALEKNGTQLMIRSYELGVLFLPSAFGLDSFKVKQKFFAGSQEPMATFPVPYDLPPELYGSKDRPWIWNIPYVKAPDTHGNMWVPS
#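 Recombinant E. coli-expressed Tdp1 (1 nM) preincubated with compound 15 min at RT, then 5'-biotin/3'-phosphotyrosine-FITC DNA substrate (15 nM) added for 5 min. AlphaScreen beads (10 ug/ml) added, 10 min RT; tyrosine-FITC cleavage read as signal loss.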
# TDP1 cell CPT: DT40-hTDP1 cell growth loss with CPT; Potency, µM (highest dose often 46.2 µM), inactives show top-dose activity change, negative = growth inhibition, actives largely listed as inhibitors; chicken DT40 Tdp1-/-;hTDP1 cells + 20 nM CPT, ATP luminescence, 48 h; 420,000 tested, 12% active; AID 686979; note: potency is the fitted concentration of half-maximal effect; % is set by controls: 0 for no effect and ±100 for the full control effect; nearly all actives have a fitted effect of over 55% in size
#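 Chicken DT40 Tdp1-/- cells stably complemented with human TDP1 were seeded at 400 cells/well in medium containing 20 nM camptothecin, exposed to pin-transferred compounds, and grown at 37 °C for at least 48 hr. Viability was read as ATP luminescence.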
# IL-1B inflam inh: blocks inflammasome-driven IL-1 beta release. THP-1 LPS/ATP IL-1B secretion, AlphaLISA, 16 h; active compounds read low. activity change, % at 57.5 µM. 360,000 tested, 4.7% active; in the data active = activity change below about -50%; inconclusive = mostly about -30% to -49%; note: % is set by controls: 0 for no effect and ±100 for the full control effect
#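 Secreted IL-1B measured by AlphaLISA bead assay after 16 h compound exposure of THP-1 cells; compounds (final up to 57.5 uM) added 1 h before LPS (250 ng/mL) and ATP (1.25 mM) stimulation; lower signal means less secretion.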
# TGFb inhibitor: blocks TGF-b signaling | HepG2 CAGA-GFP TGF-b/SMAD3 reporter, GFP fluorescence, 18 h; TGF-beta stimulated, 500 pg/mL final | Potency, µM (titrated, usually from 46.1 µM), for the others: at the top dose activity, negative = inhibition, most hits filed as inhibitors | 410,000 tested, 1.2% active | AID 588855; note: potency is the fitted concentration of half-maximal effect; % is set by controls: 0 for no effect and ±100 for the full control effect; nearly all actives have a fitted effect of over 65% in size
#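 Smad-responsive CAGA-GFP expression was quantified in HEPG2 cells exposed to compounds and 500 pg/mL final TGF-beta for 18 h at 37 degrees C; unstimulated wells defined full inhibition.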
# * hit, by the source's call; ? = inconclusive; nt = no result given; [ ] = another dose, or the depositor's remark. An excerpt weighted towards active compounds, which were near 18% of everything screened. Unless noted, calls come from the whole dose curve; as a rule, active = well fitted curve in the direction sought with a large enough effect; inconclusive = small, poorly fitted or top-dose-only effect, or another doubt; inactive = no such curve, though single readings can be large; an effect the other way counts as inactive or inconclusive.
SMILES,HepG2 tox,TDP1 cell noCPT,TDP1 block,TDP1 cell CPT,IL-1B inflam inh,TGFb inhibitor
CCCN(CCC)C(=O)Cn1c(=O)n(-c2ccc(OC)cc2)c(=O)c2ccc(C(=O)NCc3ccc(C)cc3)cc21,-7.8%,16.4µM*,2.3%,?,nt,2.6%
CCc1nn(CC(=O)NCc2ccc(C)cc2)c(=O)c2cc3occc3n12,4.6%,-22.6%,-7.6%,-2.7%,nt,?
CCOC(=O)C1=C(C)N(CC)C(=S)NC1c1ccccc1OC(F)F (stereo unspecified),-11.8%,-8.6%,-2.6%,28.0%,37.5,-10.7%
CC(=O)OCC1OC(C#CC2=CCCCC2)C=CC1OC(C)=O (stereo unspecified),nt,nt,10.1%[21 µM],nt,nt,nt
COc1cc(-c2c(C#N)c(N)nc3[nH]c(=S)[nH]c(=O)c23)ccc1O,-3.2%,0.1%,nt,-13.4%,35.1,-10.7%
COc1cccc(-c2nc3cc(SC)ccc3cc2CN(C(=O)c2csc(C)n2)C2CC2)c1,nt,?,nt,-14.5%[9.04 µM],nt,nt
COc1ccc(-c2coc3c(C(=O)N4CCN(C)CC4)cccc23)c(C)c1,8.1%,?,nt,?,-6.0,40.8%
CCCCNC(=O)CSc1nc2cc3c(cc2c(=O)n1CCCC(=O)NCc1ccc2c(c1)OCO2)OCO3,-14.0%,-0.2%,-1.5%,-2.2%,nt,9.7%
COC(=O)C1=C(C)N=c2s/c(=C/c3cccs3)c(=O)n2C1c1cccs1 (stereo unspecified),-2.2%,-30.0%,1.0%,-24.5%,-19.6,-5.1%
COc1cc(OC)cc(C(=O)OCC(=O)NC2CCCCCC2)c1,-15.5%,17.0%,1.8%,-20.4%,12.0,-0.8%
CC(C)(C)S(=O)N1Cc2cc(C(=O)NCC(F)(F)F)nc(-c3cccc(-c4cccc(F)c4)c3)c2[C@@H]1CCO (stereo partly specified),-4.3%,18.4µM*,nt,18.4µM*,-2.2,?
COc1cccc(NC(=O)c2sc3nc(C)c(C(=O)Nc4ccc(C)cc4C)c(-c4ccc(C)o4)c3c2N)c1,5.4%,6.51µM*,5.0%,10.3µM*,nt,33.4%
Cc1ccc(NC(=O)CN2CCN(C3CCCCC3)C(=O)C2=O)cc1C,-18.6%,-7.1%,3.8%,?,nt,?
O=C(Nc1ccccc1Cl)C1CCCN(S(=O)(=O)c2ccc(-n3cnnn3)cc2)C1 (stereo unspecified),-4.4%,-18.7%,0.0%,-18.4%,-0.3,-3.2%
O=C(O)c1cccc(Nc2ccc([N+](=O)[O-])cn2)c1,-10.2%,13.4%,nt,-7.1%,23.7,-3.4%
CN(CC(=O)Nc1ccc(Cl)cc1)C(=O)CNC(=O)Cc1cccc2ccccc12,-18.9%,?,1.5%,?,-26.9,-3.8%
CCCCCCCCOC(=O)C1=C(C)Nc2nnnn2C1c1cccs1 (stereo unspecified),-104.6%,16.4µM*,7.8%,16.4µM*,30.1,?
CCOC(=O)c1c(NC(=O)COc2ccc(Cl)cc2C)sc(C(C)=O)c1C,-0.8%,-28.8%,1.9%[2.28 µM],-16.1%,nt,-16.3%
Cc1cc(Cl)ccc1OC(C)C(=O)Nc1ccc([N+](=O)[O-])cn1 (stereo unspecified),3.4%,?,0.0%,?,-69.0*,-15.3%
O=C(Nc1cccc(Cl)c1)C1CCCN(c2ncnc3c2nc2n3CCCCC2)C1 (stereo unspecified),-64.9%,?,0.0%,5.17µM*,nt,?
Cn1c(=O)c2c(-c3ccccc3)n3c(c2n(C)c1=O)C(c1ccccc1[N+](=O)[O-])Nc1ccccc1-3 (stereo unspecified),-8.7%,-81.8%,0.0%,23.1µM*,nt,?
COc1ccc(S(=O)(=O)N2CCN=C2SCc2cccc(F)c2)cc1,-1.0%,?,-2.7%,?,-6.7,-12.4%
CCCc1ccc(C(O)c2ncc(-c3ccccc3)[nH]2)cc1 (stereo unspecified),-17.0%,-59.9%,nt,-55.1%,-4.1,13.0%
CC(=O)c1ccc(N2CCN(C(=O)c3ccc(Br)cc3)CC2)c(F)c1,0.0%,13µM*,-2.0%,9.2µM*,-2.6,-7.9%
COc1ccc(S(=O)(=O)c2ccc(OC)cc2)cc1,-13.0%,-27.9%,1.0%,?,-11.4,6.2%
SMILES,HepG2 tox,TDP1 cell noCPT,TDP1 block,TDP1 cell CPT,IL-1B inflam inh,TGFb inhibitor
COc1ccc(-c2nc3ccccc3o2)cc1NC(=O)C(C)Oc1ccc(Cl)cc1Cl (stereo unspecified),2.8%,23.1µM*,-3.2%,?,nt,-1.8%
COc1ccc(C(=O)NCCn2cc(SCC(=O)Nc3ccc4c(c3)OCCO4)c3ccccc32)cc1OC,-37.0%,20.6µM*,11.0%,14.6µM*,nt,-1.1%
CC(Cc1ccccc1)NC(=O)CCCN1C(=O)c2ccccc2C1=O (stereo unspecified),4.3%,13.4%,nt,4.5%,5.6,-8.6%
CN(CC(=O)Nc1ccc(Cl)c(Cl)c1)C(=O)CNC(=O)Cc1ccccc1,6.3%,13µM*,1.0%,20.6µM*,?,-3.3%
O=C(O)CSc1ncnc2sc3c(c12)CCC3,-9.5%,?,nt,?,4.2,?
CCNC(=O)CCSc1nnc(-c2ccc(O)cc2)o1,6.5%,nt,-2.1%,nt,nt,20.4%
Cc1cc(C)c(OCCCCN2CCC(C)CC2)c(Br)c1,-59.3%,?,-2.3%,?,-78.2*,3.9%
CCOc1ccccc1C1CC(=O)Nc2cc(C)c(C)cc21 (stereo unspecified),-13.5%,4.11µM*,nt,2.59µM*,57.5,-11.4%
CCC(C)NCCCOc1c(C)cc(C)cc1Br (stereo unspecified),-40.0%,11.6µM*,0.0%,?,-76.2*,?
O=C(NC(=S)N1CCCC(O)C1)c1ccco1 (stereo unspecified),-20.2%,-0.8%,1.1%,9.4%,14.8,-17.6%
CCOc1ccc(-n2c(SCC(=O)Nc3ccc(CC)cc3)nc3c(oc4ccccc43)c2=O)cc1,-2.7%,?,0.0%,1.2%,nt,-24.8%
CN(C)CCCNc1nc2cc(-c3cccc(C(F)(F)F)c3)sc2c(=O)n1C,-92.9%,?,nt,18.4µM*,-65.8*,?
C[n+]1ccc(/C=N/Nc2nc(Cl)c(C#N)c(Cl)c2Cl)cc1,-8.0%,?,2.4%,?,-58.7*,?
Cc1nc2sc(-c3ccccc3)cc2c(=O)n1-n1cccc1,-89.3%,?,-5.2%,?,-62.5*,-1.1%
COc1ccc(C)cc1NC(=O)COC(=O)c1c(-c2ccccc2)noc1C,-13.0%,23.1µM*,nt,23.1µM*,?,-7.8%
CCN(CC(=O)Nc1cc(S(=O)(=O)N2CCOCC2)ccc1C)Cc1ccccc1,-4.1%,13µM*,0.0%,16.4µM*,-4.1,-5.4%
CC(C)c1ccc(C(=O)CN2C(=O)NC3(CCc4ccccc43)C2=O)cc1 (stereo unspecified),-43.3%,20.6µM*,2.6%,?,?,66.0%
O=[N+]([O-])c1ccc2[nH]c(=S)sc2c1,-43.1%,20.6µM*,nt,23.1µM*,-22.5,?

# Screens from PubChem BioAssay.
